Rows were chosen to be rich in hits. Some 4% of all compounds tested hit in one or more screens of this group.
Peg3 promoter: Peg3 promoter activity inhibition; HeLa PEG-Prom luciferase reporter, luminescence, overnight; inhibition, % at 20 µM; 1.7% of 360,000 active;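 active = inhibition of at least 50% at 20 µM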
HIF-2a inh: inhibitors of HIF-2a. 786-0 RCC cells HIF-2a reporter, luciferase luminescence, overnight. inhibition, % at 18.8 µM. 0.72% of 360,000 active. AID 624352;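 active = inhibition of the luminescence signal of 40% or more relative to plate controls, in a single-dose primary screen at 18.75 µM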
TWEAK Fn14 block: blocks TWEAK-Fn14 interaction in a reporter cell assay. TWEAK-stimulated Fn14 reporter cells, luciferase luminescence, 8 h. inhibition, % at 10 µM. 2% of 360,000 active; in the data active = inhibition above about 50%
CF NFkB block: cystic fibrosis NF-kB activation inhibition. 0.86% of 360,000 active. KKLEB NF-kB-GFP reporter, PAF-induced, GFP fluorescence overnight. AID 588850. inhibition, % at 5 µM;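 active = at least 50% inhibition at 5 µM, scaled per plate between neutral and stimulator controls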;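 note: PAF is a Pseudomonas aeruginosa culture filtrate used as stimulus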
KKLEB tox: reduces viability of KKLEB cystic fibrosis airway cells | activity change (cytotoxicity), % at 5 µM | KKLEB CF airway cells viability, ATPlite luminescence, overnight; active compounds read low; cells stimulated with P. aeruginosa culture filtrate | 0.36% of 360,000 active;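 active = corrected activity change at or below -50% at 5 µM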
TROY signal inh: inhibitors of TROY-dependent NF-kB signaling. AID 1347056. inhibition, % at 10 µM. Q293 LMP1-TROYcd NF-kB luciferase reporter, 4 h. 0.98% of 360,000 active;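 active = compounds whose plate-normalised and pattern-corrected inhibition of the luciferase reporter signal at the single screening dose is 50% or more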
Numbers stand for hits; i = inactive; nt = no result given.

SMILES | Peg3 promoter | HIF-2a inh | TWEAK Fn14 block | CF NFkB block | KKLEB tox | TROY signal inh
CCOc1ccccc1N(CC(=O)NCCc1ccc(OC)cc1)S(=O)(=O)c1ccc(C)cc1 | i | i | i | i | i | i
O=C(O)c1cccc(S(=O)(=O)N2CCC(n3nnc4cc(C(F)(F)F)ccc43)CC2)c1 | i | i | i | i | i | i
C[C@H]1CN([C@@H](C)CO)C(=O)CCCn2nncc2CO[C@@H]1CN(C)C(=O)Nc1cccc2ccccc12 | i | i | 53 | i | i | i
CCC(CO)Nc1ncnc2c1cnn2-c1ccc(Cl)cc1 (centres undefined) | i | i | 68 | i | i | 73
COc1ccccc1-n1c(SCC(=O)NC(C)(C)C)nc(O)c(Cc2ccccc2)c1=O | i | i | i | i | i | i
C#CC[N+](C)(C)CCCCCCCC | i | i | i | i | i | i
CC1(C)Cc2c(c(=S)nc(-c3ccccc3)n2CCOCCO)CO1 | i | i | 54.7 | i | i | nt
N#CNC(=Nc1cccc(F)c1)SCc1ccccc1F | 73.8 | i | i | i | i | 59.5
COc1cc([C@H]2[C@@H]3CCCC[C@]3(O)CCN2CC(=O)Nc2ccc(C)cc2)ccc1O | i | i | 66 | i | i | i
COc1ccc(Cl)cc1/C=C1/C(=O)ON=C1C | i | i | i | i | i | i
Cc1cccc(Nc2nc(-c3ccncc3)cs2)c1 | i | i | i | i | i | i
CCC1Oc2ccccc2N(CC(=O)NCCCN2CCCC2)C1=O (centres undefined) | i | i | i | i | i | i
COc1ccc(C(C)(O)c2nc(-c3ccc(S(C)(=O)=O)cc3)cs2)cc1 (centres undefined) | i | i | i | i | i | i
COc1ccc(-c2[nH]c(-c3ccc4c(c3)OCO4)nc2-c2ccccc2)cc1 | i | i | i | i | i | 60
CC(C)OC(=O)c1sc2nc(-c3ccccc3)ccc2c1N | i | i | 91 | i | i | 80
CN(C)C(=O)c1c([N+](=O)[O-])ncn1C | i | i | i | i | i | i
CCOc1ccc(C)cc1-n1nc2ccccc2n1 | i | i | i | i | i | i
CCCCC1(Cc2cccc([N+](=O)[O-])c2)C(=O)N(c2ccccc2)N(c2ccccc2)C1=O | 52.4 | i | i | i | i | i
Cc1ccc2c(Cl)c(C(=O)Nc3cccnc3)sc2c1 | i | i | 58 | i | i | i
O=S(=O)(Nc1ccccc1)c1cccc2nsnc12 | i | i | i | i | i | i
CCCNC(=O)COc1ccc2c(=O)c(Oc3ccccc3F)coc2c1 | i | i | i | i | i | i
Cc1ccsc1C(=O)OCC(=O)c1ccc[nH]1 | i | i | i | i | i | i
CCOc1ccc(NS(=O)(=O)c2ccc(SC)cc2)cc1 | i | i | 81 | i | i | nt
CCCCCCCCCCCn1nnnc1N | i | i | i | i | i | i
COCCn1nnnc1C(c1ccc(OC)cc1OC)N1CCN(c2ccccc2F)CC1 (centres undefined) | i | i | i | i | i | i
SMILES | Peg3 promoter | HIF-2a inh | TWEAK Fn14 block | CF NFkB block | KKLEB tox | TROY signal inh
Cn1c(=O)c2ncn(CC(=O)O)c2n(C)c1=O | i | i | i | i | i | 52.4
COc1ccc2cc3cc(C(=O)N4CCN(Cc5ccc6c(c5)OCO6)CC4)oc3nc2c1 | i | i | i | i | i | 54
COc1ccc(C(C)NCCC(c2ccc(OC(C)C)cc2)c2ccccc2OC)cc1 (centres undefined) | 103.9 | i | i | i | i | i
O=c1cc(CSc2nnc(-c3cccs3)n2Cc2ccccc2)nc2sc3ccccc3n12 | i | i | 52.6 | i | i | i
Cc1ccc(S(=O)(=O)N2C[C@H]3C(=O)C[C@@H]4C(=O)N(c5ccccc5)C(=O)[C@@H]4[C@@H]3C[C@H]2c2cccc(Cl)c2)cc1 | i | i | i | i | i | i
O=C(Nc1nc(-c2ccccc2)c(C(=O)c2ccccc2)s1)c1ccc(S(=O)(=O)N2CCCCC2)cc1 | i | i | 52 | i | i | i
COc1cccc(/C=C/C(=O)OCC(=O)Nc2ccc3[nH]c(=O)[nH]c3c2)c1OC | i | i | i | i | i | i
NC(CCc1ccccc1)c1csc(Nc2ccc(C(=O)NCCCO)cn2)n1 (centres undefined) | i | i | i | i | i | i
CC(=O)OC1(C(C)=O)CCC2C3CC(C(F)(F)F)C4=CC(=O)CCC4(C)C3CCC21C (centres undefined) | i | i | i | i | i | i
CCc1ccc(NC(=O)c2cnc(N3CCN(c4ccccn4)CC3)c3ccccc23)cc1 | 64.8 | i | 101.5 | i | i | 60.2
Cc1cc(Cl)cc2sc(NC(=O)c3ccco3)nc12 | i | i | i | i | i | i
Cc1ccc(C=NNC(=O)C(=O)Nc2ccc(Cl)c([N+](=O)[O-])c2)cc1 | i | i | i | i | i | i
CCOC(=O)/C(C#N)=C/c1cc(C)n(-c2ccc(C)cc2)c1C | i | i | i | i | i | 50
O=C(Nc1nc2ccc([N+](=O)[O-])cc2s1)c1c(F)cccc1F | i | i | i | i | i | i
Cc1ccccc1C(=O)Nc1c(C(=O)N(CCN(C)C)Cc2ccco2)oc2ccccc12 | i | i | i | i | i | i
CC1CCN(CCCNC(=O)c2cc3c(s2)-c2ccccc2OC3)CC1 | 62 | i | i | i | i | i
OCCCNc1ncnc2c1cnn2-c1ccc(Cl)cc1 | i | i | 68 | i | i | i
COC(=O)C1=C(C)N(Cc2ccccc2)C(=O)N[C@H]1c1cccc(C(F)(F)F)c1 | i | i | i | i | i | i
CC(=O)Oc1ccc(Cn2c(C)c(C(=O)NCc3ccc4c(c3)OCCO4)sc2=O)cc1 | i | i | i | i | i | 67
O=C(COC(=O)c1ccc2ccccc2n1)Nc1cccc(S(=O)(=O)NC2=NCCCCC2)c1 | i | i | i | i | i | i
Cn1cc(Br)c(C(=O)N/N=C/c2cccc(OC3CSC3)c2)n1 | i | i | i | i | i | i
Cc1nc(N2CCN(c3ccccn3)CC2)c2c(C)c(C(=O)N3CCN(c4ccc(F)cc4)CC3)sc2n1 | 58.1 | i | i | i | i | i
Cc1cc(N2CCN(C)CC2)nc2ccc(NC(=S)N3CCN(c4ccc(F)cc4)CC3)cc12 | 66 | i | i | i | i | i
COc1ccccc1NC(=O)C(C)OC(=O)C1COc2ccccc2O1 (centres undefined) | i | i | i | i | i | i
CCCCN1C[C@H](c2ccc(OC)cc2)[C@@H](CC(=O)Nc2ccc(Br)cc2)C1=O | i | i | i | i | i | i
CCOC(=O)N1CCC(NC(=O)c2ccc3snnc3c2)CC1 | i | i | i | i | i | i
CC(=O)Nc1ccc(N=Nc2ccccc2)cc1 | i | i | i | i | i | i
c1ccc2c(c1)CCN(c1nc3cc4c(cc3s1)OCCO4)C2 | i | 47 | 103 | i | -52 | 75
O=C(O)c1ccc(COc2ccccc2Cl)cc1 | i | i | i | i | i | i

Screening data as filed in PubChem.
